# This is one part of a sample in which hits are shown more often than they occur.
# TTR transcr act – activators of transthyretin transcription | activation, % at 16.7 µM | SH-SY5Y TTR promoter Gaussia luciferase, luminescence; 100% = recombinant luciferase protein wells | 1.3% of 92,000 active | AID 1117267;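 active means activation above the mean of all tested compounds plus 3 SD, cut at about 9.5% in these data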;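 further: cells exposed to compounds for one day before reading; 0% = median of all test compound wells on the plate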
# HuH7 TTR inh – counter-screen for TTR activators: TTR transcription inhibitors in HuH7 cells; HuH7 TTR promoter-Gaussia luciferase reporter, luminescence; AID 1117279; inhibition, % at 16.7 µM; shares compounds with TTR transcr act; 4% of 1,100 active;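 active means average inhibition above the solvent-only control wells' mean plus 3 SD, cut at about 15% in these data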;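 further: 0% = cells with DMSO only and 100% = cells with inhibitor control FD; inhibitors lower well luminescence so higher value means more inhibition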
# TTR up confirm – human TTR transcription activation, confirmation | SHSY5Y TTR promoter Gaussia luciferase, luminescence; 100% = purified Lucia enzyme wells, no cells | 1,100 tested, under 10 active | shares compounds with TTR transcr act | AID 1117280 | activation, % at 16.7 µM;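 active means mean activation above a set limit taken from the earlier primary screen, cut at about 11% in these data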;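 further: 0% = DMSO-treated cells and 100% = recombinant Lucia luciferase without cells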
# * marks the source's active call; other numbers are inactive results.
SMILES,TTR transcr act,others
O=C(NCCN1CCOCC1)c1cc(-c2ccco2)on1,3,
c1ccc(N2CC3CCc4ccccc4C3=N2)cc1 (stereo not given),-2,
Cc1ccc(-n2c(CNc3cccc(Cl)c3)n[nH]c2=S)cc1,2,
Cc1cccc(-c2noc(-c3ccoc3C)n2)c1,3,
CCN(CC)C(=O)O[C@H]1CC[C@@]23CCCN2C(=O)CCC[C@H]3[C@H]1C,1,
Cc1ccc(CC(=O)OCC(=O)NC2CCCC(C)C2C)cc1C (stereo not given),-1,
Cc1cc(N2CCN(C(=O)c3ccco3)CC2)n2ncnc2n1,-2,
O=C(CO/N=C/c1ccc(Cl)cc1Cl)NNC(=O)c1ccc(Cl)cc1Cl,0,
O=C(CN1C2=NCCCN2c2ccccc21)c1cccs1,1,
Cc1cc(C)c(C#N)c(SCC(=O)N2CCN(Cc3ccccc3)CC2)n1,-3,
COc1ccccc1C(CNC(=O)CNC(=O)c1cccc(Cl)c1)N1CCCC1 (stereo not given),-1,
COc1cccc(C(=O)NCC(=O)OCC(=O)NC2CCCCC2)c1,2,
C#CCNC[C@@H]1CSCCS(=O)(=O)N1,0,
CC(Oc1ccc2c(c1)oc(=O)c1ccccc12)C(=O)NC(Cc1c[nH]c2ccc(O)cc12)C(=O)O (stereo not given),-2,
CN(c1ccc(Cl)cc1)c1cc2c(c3c1ccn3C)C1CCC2O1 (stereo not given),0,
O=C(CN1C(=O)CSc2ccc(S(=O)(=O)N3CCCCC3)cc21)NCc1cccnc1,11*,HuH7 TTR inh=-13;TTR up confirm=-1
CCCCC[C@@H]1C=C(C(=O)O)[C@H](c2ccc(Br)cc2)N1S(=O)(=O)c1ccc(C)cc1,-1,
CCOC(=O)[C@]12CCCC=C1N(CCCOC)C(=O)[C@@H]2CC(=O)NCC1CCCCC1,1,
O=C(c1ccoc1)N1CCCC(N2CCN(c3cccc(C(F)(F)F)c3)CC2)C1 (stereo not given),0,
CCCCn1nnnc1C1(C)CCC(=O)N1c1ccc(N2CCOCC2)cc1 (stereo not given),0,
C[C@H](CO)N1C[C@H](C)[C@H](CN(C)C(=O)CC2CC2)Oc2cc(Br)ccc2S1(=O)=O,0,
Cc1cc2nc(-c3ccccc3)c(CC3CCCCC3)n2c(C)c1Br,22*,HuH7 TTR inh=-8;TTR up confirm=1
C/C(=N\Nc1ccc(Cl)c(C(=O)O)c1)c1ccc2c(c1)OCO2,0,
Cc1nc(C)c(-c2ccc(SCc3ccccc3C)nn2)s1,16*,HuH7 TTR inh=8;TTR up confirm=-1
Cc1cccc(NC(=O)C[n+]2cccc(C)c2)c1,-2,
SMILES,TTR transcr act,others
CC[n+]1c(C)sc2c(C)cc(C)cc21,26*,HuH7 TTR inh=-3;TTR up confirm=0
CCC[C@H]1[C@@H](OC(=O)NCc2ccc(OC)cc2)CC[C@@]23CCCN2C(=O)CCC[C@@H]13,4,
COC(=O)[C@]12C[C@H](CC(=O)NCc3ccc(OC)c(OC)c3)C(=O)N(CCc3ccc(OC)c(OC)c3)C1=C[C@H](C1CCCC1)O[C@@H]2C,-1,
COCC(=O)Nc1cc(OC)c(Cl)cc1OC,-2,
CN1CCN(NC(=O)c2ccc(COc3ccccc3Br)o2)CC1,5,
Cc1cc(=O)[nH]c(SCC(=O)Nc2ccc(S(=O)(=O)N3CCCCC3)cc2)n1,13*,HuH7 TTR inh=-2;TTR up confirm=0
COc1cccc(NC(=O)Cn2nnc(C(=O)NCc3cccs3)c2N)c1,-2,
Nc1c(C(=O)NCC2CCCO2)c2nc3ccccc3nc2n1-c1ccccc1 (stereo not given),11*,HuH7 TTR inh=-15;TTR up confirm=0
COC(=O)[C@]12C[C@H](CC(=O)NCC34CC5CC(CC(C5)C3)C4)C(=O)N(Cc3cccc4ccccc34)C1=C[C@H](COCc1ccccc1)O[C@@H]2C,1,
COc1ccc(CC(=O)N2CCN(c3ccc(F)cc3)CC2)cc1,3,
O=c1ccncn1C1OC(CO)C(O)C1O (stereo not given),13*,HuH7 TTR inh=-11;TTR up confirm=1
CCOC(=O)[C@@H]1CSCCS(=O)(=O)N1C(=O)[C@H](CC(C)C)NC(=O)OC(C)(C)C,1,
Nc1ccn([C@@H]2O[C@H](C(=O)Nc3ccc(Oc4ccccc4)nc3)[C@@H](O)[C@H]2O)c(=O)n1,0,
NC(=O)c1c(N)[nH]c(C(=O)c2ccccc2)c1-c1ccccn1,0,
COc1ccc(/C(CC2OC(=O)c3ccccc32)=N\NC(N)=O)cc1 (stereo not given),-2,
CCN1CCN(c2nc(-c3ccccn3)nc3ccccc23)CC1,11*,HuH7 TTR inh=0;TTR up confirm=-1
C[C@H]1C2CC(OC(=O)NCc3ccccc3)C(C2)[C@H]2CCCCN21 (stereo not given in full),1,
CCC(C)(C)n1nnnc1C(c1ccc(C)cc1)N1CCN(C(=O)c2ccco2)CC1 (stereo not given),0,
CC(=O)c1ccc(NC(=O)CN2CCC(NC(=O)C3CCCCC3)CC2)cc1,4,
C[C@H]1CN([C@@H](C)CO)C(=O)CCCn2nncc2CO[C@H]1CN(C)C(=O)C1CCCCC1,-1,
CN(C)S(=O)(=O)c1cccc(NC(=O)COC(=O)CCOc2ccccc2)c1,0,
Cc1cccc(NC(=S)Nc2cccc(C)n2)n1,1,
Cc1ccc(/C=N/NC(=O)c2ccc(NC(=O)c3ccccc3Cl)cc2)o1,-2,
CN(C)C(=O)c1ccc(Oc2ccc(C(=O)N(C)C)cc2)cc1,0,
Cc1nc(-c2nnc(SCC(=O)Nc3ccc(Cl)cc3)n2C)cs1,23*,HuH7 TTR inh=-24;TTR up confirm=0
SMILES,TTR transcr act,others
Cc1ccc(SCc2cc(-c3ccc(Cl)cc3)on2)cc1,1,
O=c1c2cc3cc4c(cc3nc2ncn1Cc1cccnc1)OCO4,18*,HuH7 TTR inh=-10;TTR up confirm=2
COc1ccc(-c2[nH]c(-c3ccc(C)cc3)nc2SCC(=O)Nc2nccs2)cc1,10*,HuH7 TTR inh=-12;TTR up confirm=-1
Cc1ccc(NC(=O)/C=C/c2ccc(S(=O)(=O)N3CCOCC3)cc2)cc1S(=O)(=O)N(C)C,-6,
CC(=O)c1ccc(NC(=S)N2CCCCCC2)cc1,1,
O=C(CSc1nc2ccccc2n1-c1ccccc1)NCC1CCCO1 (stereo not given),2,
O=[N+]([O-])c1cccnc1N1CCOCC1,0,
CCOCCCNC(=O)CCNC(=O)c1cc(OC)c(OC)c(OC)c1,-1,
O=C(NC1CCCC1)C1c2ccccc2C(=O)N1CCCN1CCOCC1 (stereo not given),1,
CC(C)C(=O)Nc1cccc(-c2nc3ccccc3o2)c1,-1,
COc1ccc(NC(=O)C(F)(OC)C(F)(F)F)c(OC)c1 (stereo not given),14*,HuH7 TTR inh=-8;TTR up confirm=1
CC(C)C[C@@H](NC(=O)OC(C)(C)C)C(=O)N1O[C@]23C=C[C@]14C[C@@H](O)CC[C@]4(C)C2CC[C@]1(C)[C@@H]([C@H](C)/C=C/[C@H](C)C(C)C)CC[C@H]13 (stereo not given in full),2,
O=C(Nc1ccc(OC(F)(F)F)cc1)Nc1nc2ncccn2c1-c1ccc(C(F)(F)F)cc1,1,
CSCCC(C(=O)NC(C)(C)C)n1c(-c2ccc(C)cc2)nc2ccccc21 (stereo not given),-1,
COc1ccccc1NC(=O)c1cc(-c2ccc(OC)c(OC)c2)nc2ccccc12,-2,
CC(C)(C)NC(=O)NC(=O)CSc1nnc2ccccn12,0,
CN(CCc1ccccc1)C(=O)c1cccc(NC(=O)Cc2cccc(NC(=O)C3CCN(C(=O)C4CC4)CC3)c2)c1,0,
CCCCn1c2c(cc(C(=O)OC)c1=O)C(=O)CCC2,24*,HuH7 TTR inh=0;TTR up confirm=-1

# Assay outcomes as filed in PubChem BioAssay.
